# Measurements as given in PubChem BioAssay.
# Results filed as inconclusive are left out. For some assays here: Results with a measured potency or affinity are listed apart. Active and inactive are the calls of the source.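 How the source made its calls, unless noted: active means compounds killing one labelled cell type while sparing the other, by normalised counts and ratio limits, not self-fluorescent; inactive means the rest.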
# Assays:
# [1] = polyglutamine-triggered caspase-3 activation inhibitors, cell-based (AID 1583); conditions: polyglutamine-induced caspase-3 activation, cell assay; stronger effect = higher value;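 tested at 10 µM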
# [2] = suppressors of polyQ aggregation in yeast, 75Q-TubU reporter (AID 1593); conditions: Yeast 75Q polyglutamine aggregation reporter
# [3] = rescue of polyQ-huntingtin neuronal dysfunction in worms, whole organism, C. elegans mechanosensory neurons, N-terminal huntingtin (AID 1599); conditions: touch response, stronger effect = higher value
# [4] = inhibitors of mitochondrial cytochrome c release, biochemical, purified mitochondria (AID 1603); conditions: stronger effect = lower value;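 further: mouse liver mitochondria challenged with calcium chloride; signal normalized to the plate average as 100%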
# [5] = inhibitors of polyQ protein aggregation (AID 1604); conditions: polyglutamine-induced protein aggregation inhibition assay; stronger effect = higher value; tested at 2.5 µM
# [6] = protection against mutant huntingtin cytotoxicity, PC12 cells, LDH release (AID 1610); conditions: PC12 mutant huntingtin toxicity, final LDH at 4 uM, stronger effect = lower value
# [7] = enhancers of glutamate uptake in motor neurons, MN-1 cell line (AID 1612); conditions: MN-1 motor neuron cells, stronger effect = higher value;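 further: tested at 1 µM final; 0% = mean of DMSO vehicle wells on each plate; positive means more glutamate uptake than control and negative means less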
# [8] = suppressors of polyglutamine aggregation in yeast, 75Q-TubH (AID 1616); conditions: S. cerevisiae 75Q-TubH polyglutamine aggregation suppression; stronger effect = higher value
# [9] = differential killing of epithelial or mesenchymal cells, primary screen, imaging, PC-3E GFP, TEM4-18 mCherry, co-culture (AID 1345086); conditions: imaging cell counts, at 1 µM; for red/green cell ratio (normalised): actives lie on both sides, counts scaled to control wells, 1 = unselective;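 on all read-outs here: cells exposed to compound for 72 h before imaging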;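 on red/green cell ratio (normalised): normalised mesenchymal count divided by normalised epithelial count so high means epithelial killing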
# [10] = target: NAD(+) hydrolase SARM1 (Homo sapiens) (UniProt Q6SZW1); test: SARM1 TIR NADase inhibitors, cell lysate, NAD-Glo luminescence (AID 1508614;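 active means compound whose remaining NAD level is above about 45 nM, limit read from the data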); conditions: SAM-TIR HEK293T lysate NADase, at 1 µM, stronger effect = higher value
# [11] = target: Mitogen-activated protein kinase 7 (Homo sapiens) (UniProt Q13164); test: ERK5 transactivation activators in reporter cells, primary screen, cell-based, HTS (AID 1508626;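 active means luciferase signal above three times the same-plate solvent-only control wells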;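 further: luciferase driven by Gal4-ERK5 fusion binding five Gal4 sites before minimal TATA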); conditions: HeLa Gal4-ERK5 transactivation, 18 h, at 5 µM, stronger effect = higher value
# [12] = reducers of polyQ inclusions in PC12 cells, cell-based, NGF-treated PC12, GFPQ80 (AID 1614); conditions: PC12 NGF-treated GFP-polyQ80 inclusion reduction;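 further: lower means fewer inclusions and 0 means no inclusions at all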
# [13] = protection of motor neurons from glutamate death, cell-based, TUNEL DNA degradation staining, MNGlu (AID 1594; call rule not given here); conditions: glutamate-induced death, at 1 µM, stronger effect = higher value
# [14] = liver-stage malaria parasite growth inhibition, primary screen, cell-based, HepG2, luciferase luminescence, HepG2 viability (AID 624349; in the data active means parasite load remaining mostly below about 12%, no sharp cut-off; inactive means mostly above about 10%;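 further: 100% = mean of DMSO negative control wells on the same plate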); conditions: P. berghei liver stage in HepG2, luciferase luminescence, concentration not given here; parasite load remaining: stronger effect = lower value; viability: measured here: HepG2 viability without parasites
# [15] = measured here: epithelial PC-3E GFP cell survival
# [16] = measured here: mesenchymal TEM4-18 mCherry cell survival
# Sequence of Mitogen-activated protein kinase 7 (Homo sapiens) (Q13164 whole entry, looked up, the tested form may be a part): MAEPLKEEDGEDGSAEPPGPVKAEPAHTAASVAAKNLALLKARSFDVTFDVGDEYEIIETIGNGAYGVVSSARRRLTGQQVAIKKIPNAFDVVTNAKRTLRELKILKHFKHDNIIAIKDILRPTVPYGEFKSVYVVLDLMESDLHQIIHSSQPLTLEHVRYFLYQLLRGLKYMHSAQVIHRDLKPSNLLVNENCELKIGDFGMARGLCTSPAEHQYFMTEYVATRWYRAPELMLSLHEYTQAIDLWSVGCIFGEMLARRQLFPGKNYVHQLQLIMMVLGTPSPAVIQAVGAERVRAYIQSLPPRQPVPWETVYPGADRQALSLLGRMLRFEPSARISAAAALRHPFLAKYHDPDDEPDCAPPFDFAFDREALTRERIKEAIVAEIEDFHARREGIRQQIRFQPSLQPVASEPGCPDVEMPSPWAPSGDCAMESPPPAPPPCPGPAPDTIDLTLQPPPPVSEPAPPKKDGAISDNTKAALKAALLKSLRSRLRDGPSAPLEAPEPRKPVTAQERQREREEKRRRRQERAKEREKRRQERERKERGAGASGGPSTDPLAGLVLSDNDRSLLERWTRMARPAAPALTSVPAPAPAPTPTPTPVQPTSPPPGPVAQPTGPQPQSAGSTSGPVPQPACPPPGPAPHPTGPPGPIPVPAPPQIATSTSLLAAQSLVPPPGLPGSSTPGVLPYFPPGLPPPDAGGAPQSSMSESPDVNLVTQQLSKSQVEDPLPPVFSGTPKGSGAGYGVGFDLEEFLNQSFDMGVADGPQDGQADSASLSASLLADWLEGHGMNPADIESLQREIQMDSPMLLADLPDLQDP
# Sequence of NAD(+) hydrolase SARM1 (Homo sapiens) (Q6SZW1 whole entry, looked up, the tested form may be a part): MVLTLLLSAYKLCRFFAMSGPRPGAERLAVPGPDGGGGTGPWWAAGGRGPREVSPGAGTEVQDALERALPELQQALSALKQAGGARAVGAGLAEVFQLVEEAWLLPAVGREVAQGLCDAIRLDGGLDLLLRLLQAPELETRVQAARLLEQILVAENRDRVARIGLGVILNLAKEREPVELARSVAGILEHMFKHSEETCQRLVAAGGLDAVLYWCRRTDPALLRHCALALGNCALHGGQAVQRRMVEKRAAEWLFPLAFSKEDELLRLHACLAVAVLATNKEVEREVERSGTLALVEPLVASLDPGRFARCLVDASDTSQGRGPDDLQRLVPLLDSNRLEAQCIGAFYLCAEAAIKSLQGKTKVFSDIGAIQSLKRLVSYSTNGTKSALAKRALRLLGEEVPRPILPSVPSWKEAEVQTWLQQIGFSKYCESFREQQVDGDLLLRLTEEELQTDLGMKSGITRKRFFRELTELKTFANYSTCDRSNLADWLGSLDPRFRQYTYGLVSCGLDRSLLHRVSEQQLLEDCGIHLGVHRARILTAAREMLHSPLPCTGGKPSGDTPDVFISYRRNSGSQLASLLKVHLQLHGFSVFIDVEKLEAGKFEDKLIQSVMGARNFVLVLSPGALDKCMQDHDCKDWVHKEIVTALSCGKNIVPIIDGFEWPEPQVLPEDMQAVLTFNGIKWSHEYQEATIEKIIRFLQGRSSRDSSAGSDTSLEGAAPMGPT
smiles,measurement,setting,value
OCC(S)CS (configuration not stated),inhibition,[1],11.1%
same,score,[2],-0.34
same,rescue above control,[3],28.1
same,cytochrome c release ratio,[4],0.92
same,inhibition of aggregation,[5],68.7%
same,normalised LDH release,[6],0.667
same,glutamate uptake change,[7],23.2%
same,aggregation suppression score,[8],-0.815
same,red/green cell ratio (normalised),[9],1.01 (inactive)
same,normalised cell number,[9]; [15],0.72
same,normalised cell number,[9]; [16],0.73
same,remaining NAD,[10],10 nM (inactive)
same,luciferase signal,[11],92 AU (inactive)
CC(=O)O[C@@H]1CC[C@@]2(C)C(CC[C@]3(C)C2CC=C2C4CC(C)(C)CC[C@]4(C(=O)O)CC[C@]23C)C1(C)C (some centres not stated),red/green cell ratio (normalised),[9],0.84 (inactive)
same,normalised cell number,[9]; [15],1.04
same,normalised cell number,[9]; [16],0.87
same,luciferase signal,[11],44 AU (inactive)
CC(=O)OCC(=O)[C@@]1(O)CCC2C3CCC4=CC(=O)C=C[C@]4(C)[C@@]3(F)[C@@H](O)C[C@@]21C (some centres not stated),red/green cell ratio (normalised),[9],0.75 (inactive)
same,normalised cell number,[9]; [15],1.27
same,normalised cell number,[9]; [16],0.95
same,luciferase signal,[11],76 AU (inactive)
Cc1cc(O)c(C=O)c2c1C(=O)Oc1c(COC(=O)/C=C/C(=O)O)c(O)c(C(=O)O)c(C)c1O2,red/green cell ratio (normalised),[9],1.12 (inactive)
same,normalised cell number,[9]; [15],1.12
same,normalised cell number,[9]; [16],1.25
same,luciferase signal,[11],16 AU (inactive)
CC1(C)CC[C@]2(C(=O)O)CC[C@]3(C)C(=CCC4[C@@]5(C)CC[C@@H](O)C(C)(C)C5CC[C@]43C)C2C1 (some centres not stated),red/green cell ratio (normalised),[9],1 (inactive)
same,normalised cell number,[9]; [15],0.94
same,normalised cell number,[9]; [16],0.95
same,luciferase signal,[11],16 AU (inactive)
O=c1cc(-c2ccccc2)oc2cccc(O)c12,red/green cell ratio (normalised),[9],0.94 (inactive)
same,normalised cell number,[9]; [15],1.1
same,normalised cell number,[9]; [16],1.03
same,luciferase signal,[11],104 AU (inactive)
CC(=O)Oc1cc2c(c(C)c1OC(C)=O)CC=C1[C@@]2(C)CC[C@@]2(C)C3C[C@](C)(C(=O)O)CC[C@]3(C)CC[C@]12C (some centres not stated),red/green cell ratio (normalised),[9],0.58 (inactive)
same,normalised cell number,[9]; [15],1.06
same,normalised cell number,[9]; [16],0.62
same,luciferase signal,[11],48 AU (inactive)
COc1ccc(-c2coc3cc(O)ccc3c2=O)c(OC)c1,red/green cell ratio (normalised),[9],1.02 (inactive)
same,normalised cell number,[9]; [15],1.07
same,normalised cell number,[9]; [16],1.08
same,luciferase signal,[11],60 AU (inactive)
O=c1cc(-c2ccc(O)cc2)oc2ccc(O)cc12,red/green cell ratio (normalised),[9],1 (inactive)
same,normalised cell number,[9]; [15],0.97
same,normalised cell number,[9]; [16],0.97
same,luciferase signal,[11],52 AU (inactive)
COc1cc(OC)c(C(C)=O)c(O)c1C,red/green cell ratio (normalised),[9],0.96 (inactive)
same,normalised cell number,[9]; [15],0.98
same,normalised cell number,[9]; [16],0.94
same,luciferase signal,[11],32 AU (inactive)
CC(C)(N=NC(C)(C)C(=N)N)C(=N)N,red/green cell ratio (normalised),[9],1.04 (inactive)
same,normalised cell number,[9]; [15],1.17
same,normalised cell number,[9]; [16],1.22
same,luciferase signal,[11],20 AU (inactive)
CC(=O)O[C@@H]1CC2C(C)(C)[C@H](O)C=C[C@]2(C)C2CC[C@@]3(C)[C@H](c4ccoc4)OC(=O)C4OC43[C@@]21C (some centres not stated),red/green cell ratio (normalised),[9],1.02 (inactive)
same,normalised cell number,[9]; [15],1.17
same,normalised cell number,[9]; [16],1.19
same,luciferase signal,[11],56 AU (inactive)
COc1cc2oc3cc(OC)c(OC)c(CC=C(C)C)c3c(=O)c2c(OC)c1CC=C(C)C,red/green cell ratio (normalised),[9],0.95 (inactive)
same,normalised cell number,[9]; [15],1.02
same,normalised cell number,[9]; [16],0.97
same,luciferase signal,[11],164 AU (inactive)
COc1ccc(-c2oc3cc(OC)c(OC)c(OC)c3c(=O)c2OC)cc1OC,red/green cell ratio (normalised),[9],1.2 (inactive)
same,normalised cell number,[9]; [15],0.9
same,normalised cell number,[9]; [16],1.08
same,luciferase signal,[11],32 AU (inactive)
CN(C)CC(=O)OC[C@@H](O)[C@@H](O)[C@H](O)[C@@H](O)C(=O)O,red/green cell ratio (normalised),[9],1.02 (inactive)
same,normalised cell number,[9]; [15],1.08
same,normalised cell number,[9]; [16],1.1
same,luciferase signal,[11],36 AU (inactive)
COc1cc(O)c(C(=O)/C=C/c2ccc(O)c(OC)c2)c(OC)c1,red/green cell ratio (normalised),[9],0.93 (inactive)
same,normalised cell number,[9]; [15],1.1
same,normalised cell number,[9]; [16],1.02
same,luciferase signal,[11],60 AU (inactive)
CNc1ccccc1C(=O)N1CCc2c([nH]c3ccccc23)C1=O,red/green cell ratio (normalised),[9],1.01 (inactive)
same,normalised cell number,[9]; [15],0.95
same,normalised cell number,[9]; [16],0.96
same,luciferase signal,[11],56 AU (inactive)
COc1ccc2c(c1)OCC(Cc1ccc(O)c(OC)c1)C2=O (configuration not stated),red/green cell ratio (normalised),[9],0.93 (inactive)
same,normalised cell number,[9]; [15],1.04
same,normalised cell number,[9]; [16],0.96
same,luciferase signal,[11],84 AU (inactive)
CNC(C)[C@@H]1CC[C@@H](N)[C@@H](OC2[C@@H](N)C[C@@H](N)[C@H](OC3OC[C@](C)(O)[C@H](NC)[C@H]3O)[C@H]2O)O1 (some centres not stated),inhibition,[1],-0.7%
same,score,[2],1.63
same,rescue above control,[3],-1.8
same,cytochrome c release ratio,[4],2.33
same,inhibition of aggregation,[5],66.7%
same,glutamate uptake change,[7],1.4%
same,inclusion score,[12],2
same,aggregation suppression score,[8],1.62
same,red/green cell ratio (normalised),[9],1.29 (inactive)
same,normalised cell number,[9]; [15],1.02
same,normalised cell number,[9]; [16],1.32
same,remaining NAD,[10],10 nM (inactive)
same,luciferase signal,[11],28 AU (inactive)
O=c1cc(-c2ccc(O)cc2)oc2cc(O)ccc12,red/green cell ratio (normalised),[9],0.77 (inactive)
same,normalised cell number,[9]; [15],1.28
same,normalised cell number,[9]; [16],0.98
same,luciferase signal,[11],180 AU (active)
COc1ccc(-c2oc3cc(OC)c(OC)c(OC)c3c(=O)c2OC)cc1,red/green cell ratio (normalised),[9],1.04 (inactive)
same,normalised cell number,[9]; [15],1.02
same,normalised cell number,[9]; [16],1.05
same,luciferase signal,[11],72 AU (inactive)
COc1ccc(/C=C/C(=O)c2cc(O)ccc2O)cc1,red/green cell ratio (normalised),[9],0.92 (inactive)
same,normalised cell number,[9]; [15],1.12
same,normalised cell number,[9]; [16],1.03
same,luciferase signal,[11],80 AU (inactive)
CC(=O)O[C@H]1CC[C@@]2(C)C(C[C@@H](OC(C)=O)[C@@]3(C)C4=CC(=O)O[C@@H](c5ccoc5)[C@]4(C)CCC23)C1(C)C (some centres not stated),red/green cell ratio (normalised),[9],0.88 (inactive)
same,normalised cell number,[9]; [15],0.93
same,normalised cell number,[9]; [16],0.82
same,luciferase signal,[11],28 AU (inactive)
COc1ccc2c(c1)O[C@H]1c3ccc(OC)cc3OC[C@@H]21,red/green cell ratio (normalised),[9],1.06 (inactive)
same,normalised cell number,[9]; [15],1
same,normalised cell number,[9]; [16],1.07
same,luciferase signal,[11],68 AU (inactive)
CC(=O)O[C@H]1CC[C@@]2(C)C(C[C@@H](OC(C)=O)[C@]3(C)C2CC[C@@]2(C)[C@H](c4ccoc4)OC(=O)[C@H]4O[C@]423)C1(C)C (some centres not stated),red/green cell ratio (normalised),[9],1.12 (inactive)
same,normalised cell number,[9]; [15],1
same,normalised cell number,[9]; [16],1.12
same,luciferase signal,[11],60 AU (inactive)
CC(=O)OCC(OC(C)=O)C(OC(C)=O)C(OC(C)=O)C(OC(C)=O)C(COC(C)=O)OC(C)=O (configuration not stated),red/green cell ratio (normalised),[9],1.06 (inactive)
same,normalised cell number,[9]; [15],0.99
same,normalised cell number,[9]; [16],1.05
same,luciferase signal,[11],80 AU (inactive)
Nc1ccc(C(=O)O)c(O)c1 (tested in a mixture with another compound),inhibition,[1],-9.55%
same,score,[2],1.25
same,protection,[13],60% (active)
same,rescue above control,[3],-2.24
same,cytochrome c release ratio,[4],0.96
same,inhibition of aggregation,[5],69%
same,glutamate uptake change,[7],-12.2%
same,inclusion score,[12],2
same,aggregation suppression score,[8],1.1
same,parasite load remaining,[14],155% (inactive)
same,viability,[14],85.3%
same,red/green cell ratio (normalised),[9],0.93 (inactive)
same,normalised cell number,[9]; [15],1.14
same,normalised cell number,[9]; [16],1.06
same,remaining NAD,[10],10 nM (inactive)
